Hits are enriched below; roughly 2.1% of the tested compounds scored in any of these assays.
TPT1 inh: C. albicans TPT1 enzyme inhibition; 300,000 compounds, 0.81% hits; inhibition, % at 5 µM; recombinant caTPT1, FP RNA substrate dephosphorylation;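 active = inhibition above the mean of all tested compounds plus 3 SD, set per screening campaign, cut at about 24% in these data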;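 also: plate controls were DMSO alone for no effect and ferristatin control at 100 nM for full effect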
Rpn11 inh: Rpn11 (human) deubiquitinase inhibition | 360,000 compounds, 0.59% hits | inhibition, % at 20 µM | O00487 | human 26S proteasome, Ub4-pepOG fluorescence polarization; 20S core pre-blocked with epoxomicin;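 active = inhibition at 20 µM, scaled to each plate's controls, above about 33%, limit read from the data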
Target sequence (O00487 whole entry, looked up): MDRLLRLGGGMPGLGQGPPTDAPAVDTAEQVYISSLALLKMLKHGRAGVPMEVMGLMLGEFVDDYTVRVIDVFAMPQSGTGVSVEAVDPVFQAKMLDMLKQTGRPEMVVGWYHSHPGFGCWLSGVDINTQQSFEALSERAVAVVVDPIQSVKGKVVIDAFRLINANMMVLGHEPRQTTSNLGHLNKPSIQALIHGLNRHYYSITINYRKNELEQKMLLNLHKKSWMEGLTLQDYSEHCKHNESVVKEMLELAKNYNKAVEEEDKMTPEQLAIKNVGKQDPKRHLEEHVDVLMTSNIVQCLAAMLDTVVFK
HNF4A DNA FP: change in binding of human HNF4 alpha to DNA; P41235; HNF4a-FITC DNA binding, fluorescence polarization, 1 h; 360,000 compounds, 0.3% hits; activity change, % at 10 µM; in the data active = activity change above about 30%, passing the limit was not always enough
Myeloid diff 2: promotes myeloid progenitor differentiation; calls only at 10 µM; 360,000 compounds, 1% hits; AID 624256; ER-HoxA9 myeloid progenitors, lysozyme-GFP differentiation, flow cytometry;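 active = normalized GFP-positive differentiation at or above the plate's own cutoff, the solvent-only control mean plus 3 SD; inconclusive = no clear call, values can overlap the other calls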;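 also: cells exposed to compound for four days before flow analysis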
TPT1 inh confirm: confirmation of Candida albicans TPT1 inhibitors. shares compounds with TPT1 inh. recombinant caTPT1, fluorescence polarization, RNase T1 coupled. inhibition, % at 5 µM. 2,400 compounds, 74% hits;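 active = inhibition above the primary screen limit, the mean inhibition of all tested compounds plus 3 SD, cut at about 25% in these data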
RNase T1 counter: counter-screen for TPT1 inhibitors: inhibitors of Aspergillus oryzae RNase T1; inhibition, % at 5 µM; RNase T1 cleavage, fluorescence polarization, 1536-well; AID 2153; 2,400 compounds, 83% hits; shares compounds with TPT1 inh;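 active = inhibition above the solvent-only control well mean plus 3 SD, limit set per screening run, cut at about 23% in these data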;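 also: plate controls were DMSO wells with enzyme for no effect and wells without RNase T1 for full effect; inhibitors block cleavage so intact labeled substrate keeps polarization high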
Target sequence (P00651 whole entry, looked up): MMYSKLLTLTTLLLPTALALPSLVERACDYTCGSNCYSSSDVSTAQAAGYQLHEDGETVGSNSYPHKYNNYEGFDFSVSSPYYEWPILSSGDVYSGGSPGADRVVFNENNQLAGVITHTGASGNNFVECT
* marks the source's active call; other numbers are inactive results; i = inactive; ? = inconclusive; / = not tested or not shown; + = active, no number.

SMILES	TPT1 inh	Rpn11 inh	HNF4A DNA FP	Myeloid diff 2	TPT1 inh confirm	RNase T1 counter
Cc1ccc(S(=O)(=O)N2C[C@H]3C(=O)C[C@@H](c4cccc(Cl)c4)N(S(=O)(=O)c4ccc(C)cc4)[C@H]3C[C@H]2c2cccc(Cl)c2)cc1	/	0	3	i	/	/
O=C(O)c1ccc(NS(=O)(=O)/C=C/c2ccccc2)cc1O	24*	1	3	i	3	5
CC[n+]1c(/C=C/N(C)c2ccccc2)oc2ccccc21	36*	/	26	?	49*	61*
N#CC1=C(N)n2c(s/c(=C\c3cccs3)c2=O)=C(C#N)C1c1cccs1 (stereo not given)	54*	/	65	i	42*	54*
CCC(C)CN1C(=O)CN(S(C)(=O)=O)CC1(C)C(=O)NCc1ccccc1 (stereo not given)	/	/	-3	i	/	/
CC(=O)N1c2ccc3ccccc3c2C2C=CCC2C1c1ccc(Br)cc1 (stereo not given)	36*	/	/	/	12	19
COCCn1c(C)cc(C(=O)COC(=O)c2ccc(NC(=O)CC#N)cc2)c1C	52*	24	12	i	30*	42*
Cn1nnnc1SCc1ccc(Cl)cc1	-1	0	2	i	/	/
Cc1ccc(C2=NOC(=O)/C2=C\c2ccc(C)o2)cc1	40*	10	1	i	10	15
C#CCN1C(=O)S/C(=C/C=C/c2ccc(N(C)C)cc2)C1=O	87*	/	78*	i	77*	81*
COc1cccc(S(=O)(=O)Nc2ccc(C(=O)NCc3ccco3)cc2)c1	28*	0	-2	i	6	9
O=C(Nc1cc(Br)ccc1O)c1cc(-c2ccccc2)on1	/	14	0	i	/	/
C[n+]1ccccc1/C=C1\Sc2ccccc2N1CCO	2	-1	3	i	/	/
CC(C)(C)NC(=O)c1nn(Cc2ccccc2)c(=O)c2ccccc12	0	-12	4	i	/	/
O=C(Cc1ccccc1)Nc1ccc(N2CCCC2)cc1	36*	13	8	i	19	26*
CC(=O)Nc1ccc(N=Cc2c(O)c(C(=O)Nc3ccccc3)cc3ccccc23)cc1	121*	/	/	/	109*	107*
O=C(CCl)Nc1ccccc1Sc1ccc(Cl)cc1	-2	-4	3	i	/	/
O=C(NC1CCCCC1)C(c1ccccc1)n1c(=O)c(-c2cc3ccccc3[nH]2)nc2ccccc21 (stereo not given)	/	/	1	i	/	/
COc1ccccc1N=C1NC(=O)/C(=C/c2ccc(N(C)C)cc2)S1	119*	/	144	?	131*	125*
COc1ccc([C@H]2CN(c3ccccc3)C(=O)[C@@H]2CC(=O)Nc2ccccc2)cc1	/	-1	1	i	/	/
Cc1cc(=O)oc2c3c4c(cc12)OCCN4CCC3	30*	-10	6	i	13	22*
COC(=O)c1c(-c2ccccc2Cl)noc1/C=C/N(C)C	131*	6	1	i	28*	35*
Nc1c(C(=O)OCC2CCCO2)c2nc3ccccc3nc2n1-c1ccc2c(c1)OCCO2 (stereo not given)	18	/	/	/	/	/
CCc1ccccc1NC(=S)NCCSc1ccc(Cl)cc1	+	4	-4	i	-1	4
O=C1N/C(=N/O)S/C1=C/c1cccc([N+](=O)[O-])c1	2	2	2	i	/	/
SMILES	TPT1 inh	Rpn11 inh	HNF4A DNA FP	Myeloid diff 2	TPT1 inh confirm	RNase T1 counter
Cc1ccc2c(CSc3nc4ccccc4c(=O)n3CCCO)cc(=O)oc2c1C	32*	6	3	i	5	9
CCC(CO)NC1=CC(=O)CCC1 (stereo not given)	-1	-15	-5	i	/	/
O=C1/C(=C/c2ccccc2)Oc2cc(OC(=O)N3CCOCC3)ccc21	1	3	-2	i	/	/
COc1ccc(COC[B-](F)(F)F)cc1	/	11	0	i	/	/
COCCNC(=O)/C(C#N)=C/c1ccc(N2CCOCC2)o1	157*	/	155	i	169*	164*
ClCCn1cnc2c(SCc3ccccc3)ncnc21	/	-3	-7	i	/	/
N#CC1=C(N)SC(N)=C(C#N)C1c1cccc(O)c1	100*	/	91	i	108*	112*
N#C/C(=C\c1ccc([N+](=O)[O-])cc1)c1ccccn1	0	2	1	i	/	/
COc1ccc(Br)cc1S(=O)(=O)N(CC(=O)N1CCOCC1)c1ccccc1	43*	9	-2	i	6	10
N#C/C(=C/c1ccc(N2CCCCCC2)o1)c1ccc(Cl)cc1	158*	/	110	?	187*	172*
COc1ccc(C(=O)C[n+]2cccc3cc(OC)ccc32)cc1	1	/	0	/	/	/
COc1ccc(C2=NNC(=O)CC2)cc1	4	9	-4	i	/	/
CC[n+]1c(/C=C/N(C)c2ccccc2)oc2ccc(F)cc21	55*	/	60*	?	72*	81*
CCNc1ccc(Br)cc(C(=O)/C=C/c2ccc(Cl)cc2Cl)c1=O	69*	24	15	i	85*	92*
O=[N+]([O-])c1ccc(N/N=C/C=C/c2ccco2)cc1	119*	/	89*	i	123*	122*
O=S(=O)(Nc1nc2ccccc2nc1Nc1ccc2c(c1)OCCO2)c1cccs1	78*	/	48*	i	90*	96*
CCc1ccc(C(O)c2ncc(-c3ccccc3OC)[nH]2)cc1 (stereo not given)	/	3	1	i	/	/
Cc1cc(C(=O)NNC(=O)c2ccc(F)cc2)c(C)s1	/	0	3	i	/	/
CN(C)c1ccc(/C=C/c2nc3ccccc3c(=O)n2-c2ccc(C(=O)O)cc2)cc1	144*	/	151	+	159*	143*
O=S(=O)(Nc1cc(Cl)ccc1N1CCCCC1)c1cccs1	48*	31	13	i	28*	35*
O=C(C1=NN(c2ccccc2)C2C(=O)N(c3cccc(Cl)c3)C(=O)C12)c1ccccc1 (stereo not given)	33*	-31	10	i	37*	51*
COc1cccc(C(C(=O)NCc2ccccc2)N2CCN(C(=O)C3CCCO3)CC2)c1OC (stereo not given)	/	/	-1	i	/	/
CC(C)NC(=O)C1(C)CSCC(=O)N1Cc1cccc(C(F)(F)F)c1 (stereo not given)	/	/	9	i	/	/
CCN(CC)S(=O)(=O)c1cccc(C(=O)N/N=C(\C)c2ccc(O)cc2O)c1	89*	/	27	?	140*	129*
O=C(COC(=O)CCCN=C1NS(=O)(=O)c2ccccc21)NNC(=O)c1ccccc1	5	0	-1	i	/	/
N#CC(C#N)=C/C=C(\Nc1ccc(Cl)cc1)c1ccc(Cl)cc1	70*	14	1	i	13	19
CC(=O)c1ccc(S(=O)(=O)N2CCN(C(C)C(=O)N(C)Cc3ccccc3)CC2)cc1 (stereo not given)	/	-2	7	i	/	/

Screening data from PubChem.
